Among the data in PubChem BioAssay (NCI) are growth values, retold here.

The panel holds about 83,000 compounds, 20% with a hit somewhere; the sample as a whole holds those more often.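 Growth was measured after 48 h exposure to one concentration of compound in 96-well plates. Values under 10 count as active.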 Values without a mark were called inactive. Active and inactive are the calls of the source.

Common to all, as to assay: NCI-60 one-dose screen, 48 h (100 = growth as untreated, 0 = no growth, -100 = all killed)
Common to all, as to details: 10 µM unless noted

Assay [1] concerns HCT-15 colon.
The subject of assay [2] is HT29 colon.
In assay [3] the test system is SNB-75 CNS.
For assay [4], the system named is SNB-19 CNS.
For assay [5], the system named is U251 CNS.
The test system of assay [6] is PC-3 prostate.
In assay [7] the test system is UACC-62 melanoma.
Assay [8] relates to LOX IMVI melanoma.
Assay [9] concerns SK-MEL-28 melanoma.
For assay [10], the system named is SK-MEL-5 melanoma.

Take `CC(=O)Nc1ccc(C(=O)COc2cccc(/C=C3\CCc4ccccc4C3=O)c2)cc1`: the growth in assay [1] is 89%; in [2] it was 101%; in assay [3], 78.7%; in assay [4], 94.1%; in [5], 83.4%; in assay [6] it was 76.1%. Further, the growth was 83.6% in [7], 71.5% in assay [8] and 109% in assay [9].
Take `CCOC(=O)c1sc(NC(=O)COc2cccc(/C=C3\Cc4ccc(Cl)cc4C3=O)c2)nc1C`: the growth was 97.4% in [1]; 118% in [2]; 113% in assay [3]; 99.9% in assay [4]; 99.4% in [5]; 103% in assay [6]. Also, the growth in [10] was 97.4%; in [7] it was 95.8%; in assay [8], 97.7%; in assay [9], 118%.
Regarding `c1ccc(COc2ccc(Nc3ncnc4c3cnn4-c3ccccc3)cc2)cc1`, the growth is 72.4% in assay [1]; 116% in [2]; 102% in [3]; 96% in assay [4]; 106% in [5]; 88.5% in assay [6]. Moreover, the growth was 94.3% in assay [10], 93.3% in [7] and 96% in assay [9].
Turning to `C/C(=C\CCc1ccoc1)CC/C=C(\C)CCCN1CCOCC1`, the growth was 23.8% in assay [1]; 22.7% in assay [2]; 60.9% in assay [3]; 67.5% in assay [4]; 44.3% in assay [5]; 55.9% in assay [6]. Also, the values for the growth in assay [10], in assay [7] and in [9] were 15.6%, 62.5% and 80.4%, respectively.
On to `CCOc1cc(/C=C/C(=O)CC(=O)/C=C/c2ccc(OC(=O)CNc3nc4ccc(OC)cc4s3)c(OCC)c2)ccc1OC(=O)CNc1nc2ccc(OC)cc2s1`, for which the growth in assay [1] was 43.4%; in [2] it was -50.8% (active); in [3], 34.1%; in assay [4], 49%; in [5], 15.7%; in [6], 35.3%. Also, the growth in assay [7] was 55.8%; in assay [8], 6.98% (active); in assay [9], 39.5%.
For `C/C(=C\CCc1ccoc1)CC/C=C(\C)CCCN1CCSCC1`, the growth in assay [1] was 43.3%; in assay [2], 45.8%; in assay [3] it was 93.4%; in [4], 87.8%; in assay [5] it was 76.7%; in [6] it was 84.3%. Moreover, the figures for the growth in assay [10], in assay [7] and in assay [9] were 37.8%, 75.3% and 88.7%, respectively.
Consider `COc1ccc2nc(-c3ccc(Cl)cc3)cc(-c3nnc(SCC(=O)Nc4ccc(C(C)=O)cc4)n3-c3ccccc3)c2c1`, for which the growth in assay [1] was 101%; in assay [2], 78.6%; in assay [3], 81%; in [4] it was 105%; in assay [5] it was 101%; in assay [6], 87.3%. Further, the growth in assay [10] was 103%; in assay [7] it was 97.7%; in [8], 105%; in assay [9], 107%.
Consider `COC(=O)C1(NC(=O)CNC(=O)OCc2ccccc2)CCCC1`, for which the growth in assay [1] was 103%; in assay [2], 108%; in [3], 88.4%; in assay [4], 96.5%; in [5], 105%; in assay [6], 103%. In addition, the growth in [10] was 100%; in assay [7] it was 92.3%; in [8], 97.3%; in assay [9] it was 102%.
`C[C@@H]1[C@H]2[C@H](C=C3[C@@H]4CC[C@H]5Cc6nc7c(nc6C[C@]5(C)[C@H]4C[C@@H](O)[C@@]32C)C[C@@H]2CC[C@H]3C4=C[C@@H]5O[C@@]6(CC[C@](C)(CO)O6)[C@@H](C)[C@@]5(O)[C@@]4(C)[C@H](O)C[C@@H]3[C@@]2(C)C7)O[C@]12CCC(C)(C)O2`: the growth in [1] is 11.2%; in assay [2], -14.6% (active); in [3] it was -9.04% (active); in [4] it was 25.1%; in [5] it was 7.53% (active); in [6], -32% (active). Besides, the growth was 0.934% (active) in assay [10], -0.259% (active) in [7], 3.2% (active) in [8] and 40.8% in assay [9].
For the compound `CCOC(=O)c1cnc2c(C)cc(C)cc2c1NCCCN(C)C`, the growth was 28.2% in [1]; 13.1% in [2]; 51.1% in [3]; 42.4% in assay [4]; 28.3% in [5]; 22% in assay [6]. In addition, the results for the growth in assay [7], in [8] and in [9] were 46.7%, 23.2% and 76.2%, respectively.
Turning to `COC(=O)[C@H](Cc1cn(C)cn1)NC(=O)[C@@H](NC(=O)Nc1cc(C(F)(F)F)cc(C(F)(F)F)c1)C(C)C`, the growth in [1] was -87.6% [100 µM] (active); in assay [2], -81.4% [100 µM] (active); in assay [3] it was -99.8% [100 µM] (active); in assay [4], -90.3% [100 µM] (active); in assay [5], -95.3% [100 µM] (active); in assay [6], -89.6% [100 µM] (active). Besides, the results for the growth in [7], in [8] and in [9] were -93.1% [100 µM] (active), -79.5% [100 µM] (active) and -96.5% [100 µM] (active), respectively.
On to `COc1ccc2c(c1)C(=Nc1cc(OC)c(OC)c(OC)c1)C(=O)N2`, for which the growth in assay [1] is 100%; in [2] it was 115%; in assay [3], 104%; in assay [4], 113%; in [5], 93%; in assay [6], 77.5%. Also, the growth in [7] was 88.8%; in assay [8] it was 81.6%; in assay [9] it was 90.2%.
Consider `CC(=O)Nc1ccc(C(=O)COc2ccc(/C=C3\CCc4ccccc4C3=O)cc2)cc1`, for which the growth was 102% in assay [1]; 104% in [2]; 116% in assay [3]; 106% in [4]; 98.6% in assay [5]; 88.8% in assay [6]. Also, the growth in assay [10] was 98%; in assay [7] it was 99.7%; in assay [8], 99.9%; in [9], 122%.
Turning to `O=C(Nc1ccccc1OC(=O)c1ccccc1)c1ccccc1`, the growth in assay [1] is 88.5%; in assay [2], 51.9%; in [3], 101%; in [4], 87.4%; in [5] it was 47%; in [6], 88.5%. Moreover, the values for the growth in assay [7], in assay [8] and in assay [9] were 82.6%, 60.1% and 118%, respectively.
